According to PubChem BioAssay (NCATS):
Results filed as inconclusive are left out. Activity calls are given as the source filed them. Unless noted, calls come from the whole dose curve; as a rule, active = well fitted curve in the direction sought with a large enough effect; inconclusive = small, poorly fitted or top-dose-only effect, or another doubt; inactive = no such curve, though single readings can be large; an effect the other way counts as inactive or inconclusive.

Assays:
[1] = OV-KATE Cancer Cell Toxicity qHTS against the NCATS CANVASS Library (AID 1347345)
How it was run: (§1)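 Cells were seeded at 1000 per well, allowed 4 h at 37 degrees C/5% CO2, then pin-treated with an 11-point compound series. After 72 h, viability was read as CellTiter-Glo luminescence following 15min at room temperature.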

[2] = HPAF-II Cancer Cell Toxicity qHTS against the NCATS CANVASS Library (AID 1347346)
How it was run: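 Using 1000 HPAF-II cells per well, we titrated compounds over 11 concentrations for 72 h at 37 degrees C/5% CO2, with bortezomib as control. Cell survival was quantified by CellTiter-Glo luminescence.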

[3] = UWB1.289 Cancer Cell Toxicity qHTS against the NCATS CANVASS Library (AID 1347347)
How it was run: as §1

[4] = Panc-1005 Cancer Cell Toxicity qHTS against the NCATS CANVASS Library (AID 1347349)
How it was run: as §1

[5] = SW1088 Cancer Cell Toxicity qHTS against the NCATS CANVASS Library (AID 1347350)
How it was run: as §1

[6] = U-118MG Cancer Cell Toxicity qHTS against the NCATS CANVASS Library (AID 1347351)
How it was run: as §1

[7] = COV-362 Cancer Cell Toxicity qHTS against the NCATS CANVASS Library (AID 1347352)
How it was run: (§2)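 Using an ATP-based luminescent reagent after three days of treatment, toxicity is scored across an eleven-concentration range in wells holding 1000 cells each.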

[8] = A2780 Cisplatin Sensitive Ovarian Cancer Cell Toxicity qHTS against the NCATS CANVASS Library (AID 1347353)
How it was run: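 Quantitative HTS format: eleven compound concentrations applied to pre-seeded cells, 72 h incubation at 37 °C, then ATP detection by luminescence.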

[9] = HEK-293 Cancer Cell Toxicity qHTS against the NCATS CANVASS Library (AID 1347355)
How it was run: as §2

[10] = HPAF-II 24hr Apoptosis Induction qHTS against the NCATS CANVASS Library (AID 1347356)
How it was run: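 Using an 11-point qHTS format, HPAF-II cells in DMEM/10% FBS received compounds for 24 h; doxorubicin titration as control. Caspase-3/7 activity quantified by DEVD-luciferase luminescence.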

[11] = HEK293 18hr Apoptosis Induction qHTS against the NCATS CANVASS Library (AID 1347357)
How it was run: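 Cells seeded at 500/well in DMEM + 10% FBS. Compounds pinned, 11 concentrations. 18 h, 37 degrees C/5% CO2. Caspase-Glo 3/7 added, 15 min RT dark, luminescence read.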

[12] = HPAF-II 12hr Apoptosis Induction qHTS against the NCATS CANVASS Library (AID 1347358)
How it was run: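 Twelve-hour compound exposure of HPAF-II cells in DMEM with 10% FBS, then luminescent Caspase-Glo 3/7 detection after 15 min at room temperature; doxorubicin control.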

[13] = HEK293 24hr Apoptosis Induction qHTS against the NCATS CANVASS Library (AID 1347359)
How it was run: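 HEK293 cells (500/well, DMEM + 10% FBS) were exposed to compounds in an 11-point series for 24 hours at 37 degrees C, then caspase-3/7 activity was read by Caspase-Glo DEVD luciferase luminescence after 15 min.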

[14] = HPAF-II 18hr Apoptosis Induction qHTS against the NCATS CANVASS Library (AID 1347360)
How it was run: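 Seed HPAF-II cells at 500/well in DMEM + 10% FBS, pin-transfer compounds, incubate 18 hours at 37 degrees C/5% CO2, add Caspase-Glo 3/7 reagent, wait 15 min, read luminescence.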

[15] = HEK293 12hr Apoptosis Induction qHTS against the NCATS CANVASS Library (AID 1347361)
How it was run: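 Cells are seeded, dosed with an 11-point compound series and incubated 12 hours. Caspase-3/7 activity is detected by luminescent DEVD-substrate reagent after 15 minutes at room temperature.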

[16] = test system: NAD(P)H diaphorase (Clostridium kluyveri); assay: Diaphorse counterscreen qHTS: Assay Interference Panel against the NCATS CANVASS Library (AID 1347362)
How it was run: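 Clostridium kluyveri diaphorase in PBS with 0.01% Tween-20 was preincubated 15 min at room temperature in the dark with compounds (11-point series). Resorufin fluorescence (ex 525/20, em 598/25) was read 5 min after adding resazurin/NADH.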

[17] = target: Luciferin 4-monooxygenase (Photinus pyralis) (UniProt P08659); assay: Firefly luciferase counterscreen qHTS: Assay Interference Panel against the NCATS CANVASS Library (AID 1347363)
Luciferin 4-monooxygenase (Photinus pyralis), sequence (P08659 whole entry, looked up): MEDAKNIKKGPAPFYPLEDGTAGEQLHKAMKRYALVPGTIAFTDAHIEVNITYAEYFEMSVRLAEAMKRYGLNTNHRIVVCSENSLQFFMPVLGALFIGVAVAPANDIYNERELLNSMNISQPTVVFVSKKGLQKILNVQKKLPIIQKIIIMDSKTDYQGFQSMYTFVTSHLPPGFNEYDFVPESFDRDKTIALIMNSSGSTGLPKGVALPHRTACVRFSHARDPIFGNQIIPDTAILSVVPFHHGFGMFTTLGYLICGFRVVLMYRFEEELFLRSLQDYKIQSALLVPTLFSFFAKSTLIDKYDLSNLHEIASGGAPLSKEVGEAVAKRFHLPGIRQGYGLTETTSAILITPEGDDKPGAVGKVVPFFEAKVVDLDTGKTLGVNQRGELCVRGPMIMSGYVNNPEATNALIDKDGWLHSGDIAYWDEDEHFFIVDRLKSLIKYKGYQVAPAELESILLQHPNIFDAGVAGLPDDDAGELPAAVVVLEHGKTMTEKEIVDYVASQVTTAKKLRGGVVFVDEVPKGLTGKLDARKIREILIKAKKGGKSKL
How it was run: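 Purified P. pyralis luciferase was added to compounds (11-point series) preincubated 15 min at room temperature with substrate containing 0.013 mM D-luciferin and 0.013 mM ATP; luminescence was read after 5 min.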

[18] = KB-8-5-11 Cancer Cell Toxicity qHTS against the NCATS CANVASS Library (AID 1347364)
How it was run: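 Luminescent ATP signal (CellTiter-Glo, 10 min at room temperature) measured cell survival of KB-8-5-11 after 72 hr compound treatment. For confirmation, the cells were also grown with 1uM tariquidar.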

[19] = qHTS for ATAD5 Agonist screened against the NCATS CANVASS Library (AID 1347367)
How it was run: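 HEK293T-ATAD5 luc reporter; 2000 cells/well; 5hr settle; cpd 11-pt qHTS; 16hr 37C 5% CO2 dark; viability by CellTiter-Fluor (AFC fluorescence); then luciferase luminescence, 30min RT.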

[20] = MCF7 Cancer Cell Toxicity qHTS against the NCATS CANVASS Library (AID 1347369)
How it was run: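 Cells seeded at 500/well, then compound pinned. Plates incubated 72 hr at 37C, 5% CO2. CellTiterGlo added; luminescence read.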

[21] = qHTS for ATAD5 Antagonist screened against the NCATS CANVASS Library (AID 1347370)
How it was run: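 HEK293T-ATAD5 luc reporter, 2000 cells/well; 5hr attach; cpd + 10 uM 5-FUrd; 16hr 37C, 5% CO2. Readouts: CellTiter-Fluor fluorescence (1hr), then Amplite luciferase luminescence (30min RT).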

[22] = target: Nuclear receptor subfamily 1 group I member 3 (Homo sapiens) (UniProt Q14994); assay: qHTS for Constitutive Androstane Receptor (CAR) Antagonist screened against the NCATS CANVASS Library (AID 1347372)
Nuclear receptor subfamily 1 group I member 3 (Homo sapiens), sequence (Q14994 whole entry, looked up): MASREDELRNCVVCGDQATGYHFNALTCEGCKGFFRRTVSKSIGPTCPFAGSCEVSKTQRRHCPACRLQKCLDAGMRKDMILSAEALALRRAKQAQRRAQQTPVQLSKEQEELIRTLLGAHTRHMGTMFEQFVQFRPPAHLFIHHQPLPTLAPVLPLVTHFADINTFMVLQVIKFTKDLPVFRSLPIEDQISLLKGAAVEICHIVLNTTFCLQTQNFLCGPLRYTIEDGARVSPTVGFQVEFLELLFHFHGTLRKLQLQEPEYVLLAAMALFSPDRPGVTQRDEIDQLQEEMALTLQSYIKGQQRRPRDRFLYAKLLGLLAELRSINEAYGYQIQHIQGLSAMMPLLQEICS
How it was run: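 Cells were seeded and left 4hr to attach, then received compound at 11 concentrations and 50 nM CITCO. Following 24hr incubation, fluorescence viability and luciferase luminescence were read sequentially.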

[23] = target: Nuclear receptor subfamily 1 group I member 3 (Homo sapiens) (UniProt Q14994); assay: qHTS for Constitutive Androstane Receptor (CAR) Agonist screened against the NCATS CANVASS Library (AID 1347373)
How it was run: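 In an 11-point concentration series, compounds were incubated 24hr with HepG2 cells carrying hCAR and a CYP2B6-2.2kb reporter, with PK11195 at 1.5uM final. A CellTiter-Fluor viability read preceded the ONE-Glo luminescence read.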

[24] = qHTS for Hypoxia signaling pathway (HIF-1) antagonists against the NCATS CANVASS Library (AID 1347374)
How it was run: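 Beta-lactamase reporter under HRE control in ME-180 cells; CoCl2 stimulus (60 uM solution as added), compounds 11-pt qHTS, 17 h 37C. CCF4 dye 2 h RT, 460/530 nm emission. CellTiter-Glo viability in same wells.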

[25] = 10-beta competent E. coli microbial cell viability qHTS against the NCATS CANVASS Library (AID 1347376)
How it was run: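 Overnight 37C exposure of 10-beta E. coli (0.2 OD) to an 11-point concentration series; ATP-based luminescence after 20 min room-temperature reagent incubation; daunomycin as control.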

[26] = qHTS for H2AX Agonists against the NCATS CANVASS Library (AID 1347378)
How it was run: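 CHO-K1, 1000 cells/well, o/n 37C; cpd several conc, 3 hr 37C, 0.76% DMSO; lyse 30 min RT; cryptate anti-pH2AX(S139) + d2 anti-H2AX, 24 hr RT; HTRF 665/620.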

[27] = qHTS for Inflammasome Signaling Inhibitors: IL-1-beta AlphaLISA screen against the NCATS CANVASS Library (AID 1347379)
How it was run: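 THP-1, 1 hr compound pre-incubation, then LPS 250 ng/mL + ATP 1.25 mM (final); 16 hr total with compound; IL-1B AlphaLISA, ex 680/em 615 nm; 11-point qHTS, up to 57.5 uM final.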

[28] = qHTS for Antimalaria activity screened against the NCATS CANVASS Library (AID 1347380)
How it was run: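 Measures proliferation or cytotoxicity against Dd2 blood stages in 72 h cultures, 11-point qHTS dosing, with SYBR Green fluorescence as read-out; dihydroartemisinin titration served as control.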

[29] = Inflammasome Signaling qHTS Counterscreen: IL-1-beta AlphaLISA counterscreen against the NCATS CANVASS Library (AID 1347381)
How it was run: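 Here, no cellular stimulation occurs; compounds in an 11-point series meet 4 pg purified IL-1-beta directly. Bead-based AlphaLISA detection follows (1 h acceptor/antibody, then 30 min donor, dark, room temperature), with excitation at 680 nm.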

[30] = Cytotoxicity qHTS for assessment of Hepg2 cells membrane integrity screened against the NCATS CANVASS Library (AID 1347387)
How it was run: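 Membrane damage in HepG2 monolayers was estimated from released LDH, measured with CytoTox-ONE (ex 560/em 590 nm), after 5 hr treatment across 0.59 nM - 46 uM final.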

[31] = qHTS for Activators of p53 Stress Response Pathway screened against the NCATS CANVASS Library (AID 1347388)
How it was run: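 p53RE-bla HCT-116 cells (4000/well) were plated 5 h at 37C, exposed to compounds for 16 h at 37C over an 11-point concentration series, then loaded with CCF4 for 2 h at room temperature; 460/530 nm emission ratio read.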

[32] = qHTS assay for small molecule disruptors of mitochondrial membrane potential screened against the NCATS CANVASS Library (AID 1347389)
How it was run: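 Cells (HepG2) seeded the day before received compound or DMSO for 1 hr, then Mito-MPS dye for 30 min at 37C; emission at 590 nm over 535 nm gave the polarization signal.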

[33] = Secretion counterscreen for inhibitors of the SERCaMP assay screened against the NCATS CANVASS Library (AID 1347390)
How it was run: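 SH-SY5Y-GLuc STOP cells; 4 h attach; cpds 0.001 - 77 uM (qHTS, 11 pts), 20 h 37C/5% CO2; coelenterazine in glow buffer; luminescence, 5 s exposure.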

[34] = qHTS for activators of dead-cell proteases activity screened against the NCATS CANVASS Library (AID 1347392)
How it was run: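 Cytotoxicity in HepG2 cells was assessed by released protease cleaving AAF-aminoluciferin, with luminescence as signal. Exposure lasted 5 h at 37C across an 11-point series.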

[35] = qHTS for inhibitors of ER calcium dysfunction: SERCaMP assay screened against the NCATS CANVASS Library (AID 1347393)
How it was run: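 qHTS in SH-SY5Y reporter cells: 16 h compound pretreatment, 4 h thapsigargin, then secreted Gaussia luciferase measured by luminescence.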

[36] = Vero-766 cells viability qHTS against the NCATS CANVASS Library: Counterscreen for Zika virus inhibition assay (AID 1347394)
How it was run: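 Vero 766, no virus; 1000 cells/well; o/n attach; cpd 11-pt; 72 h, 37C, 5% CO2; CTG luminescence; cell-free media wells = 100% inhibition.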

[37] = qHTS for inhibitors of Wild type Zika virus screened against the NCATS CANVASS Library (AID 1347396)
How it was run: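 Protection against wild-type Zika cytopathic effect is measured in African green monkey Vero 766 cells exposed to an 11-point compound series. Surviving cells are quantified by CellTiter Glo luminescence after 72 h.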

[38] = Viability qHTS for inhibitors of the SERCaMP assay screened against the NCATS CANVASS Library (AID 1347400)
How it was run: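 Measures loss of viability in SERCaMP reporter SH-SY5Y cells treated for 48 h with compounds; luminescent ATP detection by CellTiter-Glo.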

[39] = Redox Reaction Profiling qHTS: Assay Interference Panel against the NCATS CANVASS Library (AID 1347401)
How it was run: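 Quantitative HTS over an 11-point series was run in HEPES pH 7.3 with 50 mM NaCl, 200 uM DTT and 5 uM resazurin. Initial and 15-min resorufin fluorescence readings were taken.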

[40] = qHTS for inhibitors of Rabies Virus screened against the NCATS CANVASS Library (AID 1347402; calls by dose curve)

Measured: Potency

C[C@]12CC(O)C3[C@@H](CCC4C[C@@H](O)CC[C@@]43CO)[C@@]1(O)CCC2C1=CC(=O)OC1 (stereo not given in full)
inactive: all assays above
